Data taken from PubChem BioAssay AID1159580 (chemical genetic matrix, 2015).
In all, about 5,500 compounds went through this assay and about 2,000 (36%) were called active. About 18% were inconclusive and are not listed. Cut-off read from the data, not from the text of the source: active = normalized growth mostly below about 0.91 (no sharp cut-off); inconclusive = no clear call, values can overlap the other calls; inactive = mostly above about 0.92. This is one part of the list.

Experiment: chemical genetic growth profiling, strain panel (AID 1159580);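 note: tested at 20 µM; growth read once vehicle control cultures reached saturation at 30 °C; 1 = growth at the plate median or of vehicle wells; lower values mean less growth of the strain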
Conditions: S. cerevisiae deletion strains, growth OD
[1] = locus YDR150W, strain NUM1, active compounds read low
[2] = locus YGR078C, strain PAC10, active compounds read low

Measured: normalized growth

O=[N+]([O-])c1ccc(O[C@@H]2O[C@H](CO)[C@@H](O)[C@H](O)[C@H]2F)c([N+](=O)[O-])c1
inactive: locus YAL040C, strain CLN3, active compounds read low 0.994 | locus YCL061C, strain MRC1 (second series), active compounds read low 0.991 | [1] 0.991 | locus YDR363W, strain ESC2, active compounds read low 1.03 | locus YER002W, strain NOP16, active compounds read low 0.969 | [2] 1.01 | locus YNL175C, strain NOP13, active compounds read low 0.986 | locus YNL197C, strain WHI3, active compounds read low 0.995 | locus YNL224C, strain SQS1, active compounds read low 0.984 | locus YOR083W, strain WHI5 (second series), active compounds read low 1.02

O=[N+]([O-])c1ccc(S(=O)(=O)N2CCCCC2)cc1
inactive: locus YAL013W, strain DEP1, active compounds read low 0.994 | locus YBR229C, strain ROT2, active compounds read low 0.985 | locus YCL061C, strain MRC1, active compounds read low 0.976 | locus YDL101C, strain DUN1, active compounds read low 0.977 | locus YDL134C, strain PPH21, active compounds read low 1 | [1] 0.962 | locus YEL061C, strain CIN8, active compounds read low 0.978 | [2] 1 | locus YGR229C, strain SMI1, active compounds read low 1 | locus YHR030C, strain SLT2, active compounds read low 1 | locus YHR087W, strain rtc3, active compounds read low 0.994 | locus YJL187C, strain SWE1, active compounds read low 0.982 | locus YJR043C, strain POL32, active compounds read low 0.992 | locus YJR075W, strain HOC1, active compounds read low 0.985 | locus YKL190W, strain CNB1, active compounds read low 1 | locus YLR039C, strain RIC1, active compounds read low 1.01 | locus YLR058C, strain SHM2 (second series), active compounds read low 0.997 | locus YLR085C, strain ARP6, active compounds read low 0.925 | locus YLR262C, strain YPT6, active compounds read low 1.03 | locus YML094W, strain GIM5, active compounds read low 0.999 | locus YMR219W, strain ESC1, active compounds read low 0.989 | locus YMR263W, strain SAP30, active compounds read low 0.972 | locus YMR307W, strain GAS1, active compounds read low 0.943 | locus YNL128W, strain TEP1, active compounds read low 1 | locus YNL153C, strain GIM3, active compounds read low 0.975 | locus YNL298W, strain CLA4 (second series), active compounds read low 0.991 | locus YNL322C, strain KRE1, active compounds read low 0.996 | locus YNR030W, strain Alg12, active compounds read low 0.989 | locus YPL055C, strain LGE1, active compounds read low 0.976 | locus YPL241C, strain CIN2, active compounds read low 0.991 | locus YPR135W, strain CTF4, active compounds read low 0.938
